Where a structure was tested more than once in an assay, its records may differ in their call. Activity calls are given as the source filed them. How the source made its calls: active means hit-call score of the fitted dose curve at least 0.9, where 1 is the maximum; inactive means score below 0.9.
Read-out: Bcl-2 (BID) gene, BID (gene 637)
Assay: LTEA_HepaRG_BID: Life Technologies and Expression Analysis (LTEA) Assay for Bcl-2 (BID) gene using HepaRG (AID 2283476)
Conditions: mRNA level, 48 h; actives raise or lower the signal
Protocol: LTEA_HepaRG is a cell based, multiplexed-readout assay that uses HepaRG, a human liver cell line, with measurements taken at 48 hours after chemical dosing on a 96-well plate.LTEA_HepaRG_BID is one of 102 assay component(s) measured in the LTEA HepaRG cell culture assay. It is a marker of Cell proliferation, survival, death.Data from the assay component LTEA_HepaRG_BID was analyzed into 1 endpoint. This assay endpoint, LTEA_HepaRG_BID, was analyzed with bidirectional fitting relative to DMSO as the negative control and baseline of activity. Using a type of inducible reporter, measures of mRNA induction for gain or loss-of-signal activity can be used to understand regulation of transcription factor activity. To generalize the intended target to other relatable targets, this assay endpoint is annotated to the cell cycle intended target family, where the subfamily is Cell proliferation, survival, death.
A total of 1060 chemcials from the ToxCast library were tested in eight-point concentration-response experiments. Cell culture and cytotoxicity assays were conducted at Thermo Fisher Scientific's Custom Services facility (Madison, WI). A single lot of human HepaRG cells (Thermo Fisher Scientific, Frederick, MD) was used for the cell culture experiments. 96-well format collagen type I coated plates of human HepaRG cells were prepared using established methods. Briefly, cryopreserved HepaRG cells were thawed, plated at a density of approximately 100,000 cells/well in HepaRG Thaw, Plate, and General Purpose media (HPRG770, Thermo Fisher Scientific), and incubated for 48 hours. 0.5% DMSO was selected as vehicle control to balance the requisite need of DMSO in HepaRG cultures to maintain differentiation (for example, baseline metabolism, proportions of hepatocytes vs. cholangiocytes), while enabling further hepatic receptor pathway activation (for example, PXR and CAR) in response to chemical exposure. 48 hours after plating, the culture medium was replaced with HepaRG Serum-Free Incudtion Media. Cells were exposed to each test chemical in duplicate and maintained in CO2 incubators for another 48 hours. Chemical plates were thawed to room temperature and 200x concentrations of treatment groups were prepared. 8-point conentration-reponse curves were made with the highest exposure at 100 uM, followed by half-log dilutions, all in 0.5% DMSO. Each test plate contained variouse controls, induction positive controls (1mM phenobarbital), cytotoxicity positive controls ([…] aflatoxin B1), vehicle controls (0.5% DMSO), and total lysis controls (0.5% DMSO). Cell morphology images were taken using an Essen IncuCyte FLR automated microscope, with six 96-well plates imaged in about 24 minutes. Images were captured and exported and JPEG files. Spent culture media was transfered to black-well plates for the LDH assay, and remaining media was sorted at -80 C for later use. Cells were treated with RLT buffer and frozen until shipped for gene expression analysis. Total RNA was isolated from the cell suspension in 75 uL of Buffer RLT (Qiagen, Germantown, MD 20874) by Quintiles/Expression Analysis (Durham, NC) using a custom isolation procedure. Total RNA from each plate well was transferred to a preamplification plate. Fluidigm's 96.96 Dynamic ArrayTM (Fluidigm, Amsterdam, the Netherlands) technology was used for gene expression analyses by quantitative reverse transcription polymerase chain reaction (qRT-PCR, performed by Quintiles/Expression Analysis, Durham, NC)89. Standard TaqManTM Assays (Applied Biosystems/ThermoFisher Scientific, Foster City, CA) were used to assess the expression of 93 genes selected based on their selectivity and sensitivity to important hepatic receptors known to be modulated by environmental chemicals; importance in human hepatocyte functionality; and hepatotoxicity. […]

| Structure (SMILES) | outcome | AC50 |
| --- | --- | --- |
| CC[C@H](C)[C@H]1O[C@]2(C=C[C@@H]1C)C[C@@H]1C[C@@H](C/C=C(\C)[C@@H](O[C@H]3C[C@H](OC)[C@@H](O[C@H]4C[C@H](OC)[C@@H](O)[C@H](C)O4)[C@H](C)O3)[C@@H](C)/C=C/C=C3\CO[C@@H]4[C@H](O)C(C)=C[C@@H](C(=O)O1)[C@]34O)O2 (tested in a mixture with another compound) | inactive |  |
| CCCN(CCOc1c(Cl)cc(Cl)cc1Cl)C(=O)n1ccnc1 | inactive |  |
| O=S1OCC2C(CO1)C1(Cl)C(Cl)=C(Cl)C2(Cl)C1(Cl)Cl (stereo not given) | inactive |  |
| CCOCN(C(=O)CCl)c1c(C)cccc1CC | inactive |  |
| CC(C)(C)C(O)/C(=C\c1ccc(Cl)cc1Cl)n1cncn1 (stereo not given) | inactive |  |
| Clc1ccccc1-c1nnc(-c2ccccc2Cl)nn1 | inactive |  |
| C#CCN1C(=O)COc2cc(F)c(N3C(=O)C4=C(CCCC4)C3=O)cc21 | inactive |  |
| N#CN | inactive |  |
| COP(=S)(OC)Oc1ccc(SC)c(C)c1 | inactive |  |
| CC1(c2ccc(Oc3ccccc3)cc2)OC(=O)N(Nc2ccccc2)C1=O (stereo not given) | inactive |  |
| CNC(=O)/C=C(\C)OP(=O)(OC)OC | inactive |  |
| O=C(O)CCCOc1ccc(Cl)cc1Cl | inactive |  |
| CCOC1Oc2ccc(OS(C)(=O)=O)cc2C1(C)C (stereo not given) | inactive |  |
| CCC(C)(NC(=O)c1cc(Cl)c(C)c(Cl)c1)C(=O)CCl (stereo not given) |  | 82.9 µM (active) |
| CNC(=O)Oc1cccc(N=CN(C)C)c1 | inactive |  |
| Oc1cc(Cl)ccc1Oc1ccc(Cl)cc1Cl | inactive | 10.1 µM (active) |
| Oc1ccc(Cl)cc1Cc1ccccc1 | inactive |  |
| CCC(C)Nc1c([N+](=O)[O-])cc(C(C)(C)C)cc1[N+](=O)[O-] (stereo not given) | inactive |  |
| COP(=O)(OC)OC=C(Cl)Cl | inactive |  |
| ClC1C(Cl)C(Cl)C(Cl)C(Cl)C1Cl (stereo not given) | inactive |  |

| Structure (SMILES) | outcome | AC50 |
| --- | --- | --- |
| O=C(O)COc1ccc(Cl)cc1Cl | inactive |  |
| CC(C)OC(=O)Nc1cccc(Cl)c1 |  | 7.78 µM (active) |
| CNC(=O)CSP(=S)(OC)OC | inactive |  |
| OCCOc1ccccc1 | inactive |  |
| CCc1ccc(C(=O)NN(C(=O)c2cc(C)cc(C)c2)C(C)(C)C)cc1 | inactive |  |
| N#Cc1c(Cl)c(Cl)c(Cl)c(C#N)c1Cl | inactive |  |
| Cc1[nH]c(=O)n(C(C)(C)C)c(=O)c1Cl | inactive |  |
| CC(C)N(C(=O)COc1nnc(C(F)(F)F)s1)c1ccc(F)cc1 | inactive |  |
| CN1CSC(=S)N(C)C1 | inactive |  |
| CNC(=O)Oc1ccccc1OC(C)C | inactive |  |
| CC1(C)C(C=C(Cl)Cl)C1C(=O)OC(C#N)c1ccc(F)c(Oc2ccccc2)c1 (stereo not given) | inactive |  |
| O=C(O)C(F)(F)C(F)(F)C(F)(F)C(F)(F)C(F)(F)C(F)(F)C(F)(F)F | inactive |  |
| O=C(NC(=O)c1c(F)cccc1F)Nc1ccc(OC(F)(F)C(F)OC(F)(F)F)c(Cl)c1 (stereo not given) | inactive |  |
| O=[N+]([O-])c1c(Cl)c(Cl)c(Cl)c(Cl)c1Cl | inactive |  |
| C[C@H]1[C@H](c2ccc(Cl)cc2)SC(=O)N1C(=O)NC1CCCCC1 | inactive |  |
| O=[N+]([O-])/N=C1\NCCN1Cc1ccc(Cl)nc1 | inactive |  |
| O=C1c2ccccc2C(=O)N1SC(Cl)(Cl)Cl | inactive |  |
| CCN(CC)C(=O)SCc1ccc(Cl)cc1 | inactive |  |
| O=S(=O)(O)C(F)(F)C(F)(F)C(F)(F)C(F)(F)C(F)(F)C(F)(F)C(F)(F)C(F)(F)F | inactive |  |

Reference: PubChem BioAssay (EPA / NIEHS)
